# Rev-erbA mod = modulates human Rev-erb alpha binding to DNA; P20393; AID 1259318; 370,000 compounds, 0.79% hits; activity, % at 10 µM; Rev-erbα–FITC-DNA binding, fluorescence polarization, 90 min;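 active means activity above about 14%, limit read from the data; passing the limit was not always enough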;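 further: 0% = DMSO wells with 35 nM protein and 100% = DMSO wells with 750 nM protein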
# PG9 Ab binder = small molecules binding HIV-1 gp120 antibody PG9. TR-FRET gp120-PG9 antibody binding. inhibition, % at 6.7 µM. 360,000 compounds, 0.43% hits. AID 624416; in the data active means inhibition above about 8.5%
# Granule exo inh = lytic granule exocytosis inhibition. TALL-104 LAMP-1 surface exposure, flow cytometry; cells stimulated with thapsigargin and PMA. AID 651702. inhibition, % at 10 µM. 360,000 compounds, 0.66% hits;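 active means inhibition above about 55%, limit read from the data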
# ABCB6 inh 2 = inhibitors of human ABC transporter ABCB6 | 360,000 compounds, 0.19% hits | Q9NP58 | fluorescence ratio to DMSO, % at 10 µM | K562-ABCB6 porphyrin accumulation, flow cytometry, 1 h; stronger effect = lower value;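 active means fluorescence ratio to DMSO below 75%, the collection mean minus 3 SD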;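 further: signal is porphyrin accumulated inside mitochondria; 100% equals median channel fluorescence of DMSO control wells; lower ratio means ABCB6 inhibition with less porphyrin fluorescence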
# VLA-4 inh = inhibition in a human VLA-4 binding assay | P13612 | VLA-4 expressing cells, ligand binding flow cytometry | inhibition, % (about 7 µM as worked out from the volumes in the protocol) | 330,000 compounds, 0.2% hits | AID 2557; in the data active means inhibition above about 50%
# VLA-4 allo CP = confirmation of allosteric modulators of human VLA-4 integrin | shares compounds with VLA-4 inh | 1,300 compounds, 2% hits | U937 cells, HUTS-21 LIBS mAb binding, flow cytometry; LDV ligand present at threefold Kd | AID 2813 | inhibition, % at 6.7 µM; in the data active means inhibition above about 40%;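 further: 0% = ligand without compound and 100% = no ligand background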
# Starred values were filed as active, the others as inactive; · = no result given. In the library only some 2% were active in any assay of this set; here they are far more common.
SMILES,Rev-erbA mod,PG9 Ab binder,Granule exo inh,ABCB6 inh 2,VLA-4 inh,VLA-4 allo CP
CN(C)S(=O)(=O)N1CCC(Oc2ccc(C(=O)N3CCCCCC3)cc2)CC1,11,1,-3,100,·,·
C[C@H](C(O)c1ccccc1)N(C)C(=O)CN (stereo partly drawn),2,-1,-2,93,-3,·
CCOc1c(OC)cccc1C1CC(=O)Nc2cc(OC)c(OC)cc21 (stereo not drawn),1,0,-3,100,-14,0
COc1ccc(CCNC(=O)c2c(N)[nH]c(C(=O)c3ccccc3)c2-c2ccc(N(C)C)cc2)cc1,-2,·,·,·,·,·
COc1ccc(-c2nnc3ccc(SCC(=O)N4CCCCC4)nn23)cc1OC,-3,3,4,100,21,7
C=CCNc1ncnc2c1cnn2-c1cccc(C)c1,5,1,-2,100,66*,6
Cc1ccc(C(=O)/C=C\C(=O)c2ccc(C)cc2)cc1,5,2,55,99,68*,30
COc1cc(-c2cc(C(=O)N3CCN(c4ccccn4)CC3)c3ccccc3n2)cc(OC)c1OC,4,0,4,103,-6,-6
COC(=O)[C@]12C[C@H](CC(=O)NCC34CC5CC(CC(C5)C3)C4)C(=O)N(Cc3ccc4c(c3)OCO4)C1=C[C@H](COCc1ccccc1)O[C@@H]2C,2,-1,·,·,·,·
O=C(NCCc1c[nH]c2ccccc12)OCc1cn(Cc2ccc(C(F)(F)F)cc2)nn1,3,·,·,·,·,·
COC(=O)/C=C1\SC(=NC(=O)c2ccc(C)cc2)NC1=O,-5,1,-1,103,51*,2
COc1ccc(-c2sc3ccccc3c2-c2ccc(OCCN3CCCCC3)cc2)cc1,8,1,34,99,6,7
O=C(Nc1ccccc1)NC1CCS(=O)(=O)C1 (stereo not drawn),-3,1,-1,103,4,·
Cc1cc(NC(=O)CSc2ccc3nnc(-c4ccc(Cl)cc4)n3n2)no1,-4,0,-1,96,-1,4
CC(=O)[C@@]1(O)CC[C@H]2[C@@H]3CCC4=CC(=O)CC[C@]4(C)[C@H]3[C@@H](O)C[C@@]21C,1,-2,-2,100,53*,3
CN(C(=O)COC(=O)c1cccc(S(=O)(=O)N2CCCCCC2)c1)C1CCS(=O)(=O)C1 (stereo not drawn),5,-2,0,97,-10,·
Cc1coc2c(C)c3oc(=O)c4c(c3cc12)CCCC4,16,0,-4,94,31,·
CCc1cc(=O)[nH]c(-n2[nH]c(-c3ccccc3)cc2=O)n1,8,-4,3,96,-9,4
Cc1ccc(S(=O)(=O)N2[C@@H](c3ccc(Br)cc3)C(C(=O)O)=C[C@H]2C(C)(C)C)cc1,-6,-1,-5,96,52*,-1
CCn1nc(C)cc1C(=O)Sc1ccc(C)cc1,-4,-1,-5,102,-130,·
Cc1cccc(C2Nc3ccccc3C(=O)N2CCc2ccccc2)n1 (stereo not drawn),-3,4,-2,98,9,·
CCn1c(SCC(=O)N/N=C/c2cccc(Oc3ccccc3)c2)nnc1-c1ccccc1,-4,·,·,·,·,·
O=C(NCCCc1ccccc1)[C@H](CO)NC1(C(=O)NCCc2c[nH]c3ccccc23)CCCCC1,-8,·,·,·,·,·
Cc1ccc(NC(=O)CSc2nn(-c3ccccc3)c(=S)s2)cc1S(=O)(=O)N(C)C,-2,-2,5,94,46,4
CCNc1c2c3c(cccc3n(C)c1=O)C(=O)c1ccccc1-2,·,·,·,·,6,·
SMILES,Rev-erbA mod,PG9 Ab binder,Granule exo inh,ABCB6 inh 2,VLA-4 inh,VLA-4 allo CP
CCOC(=O)C(NC(=O)c1cccc(Cl)c1)(Nc1nnc(C)s1)C(F)(F)F (stereo not drawn),-2,1,-1,98,47,10
CC(C)N1Cc2nnn(Cc3ccccc3)c2-c2cc(F)ccc2S1(=O)=O,0,·,·,·,·,·
COCCCNC(=O)C[C@H]1C[C@@]2(C(=O)OC)C(=C[C@H](C3CCCC3)O[C@@H]2C)N(Cc2cccc3ccccc23)C1=O,0,·,·,·,·,·
C=CCCC(=O)Nc1nc(C)c(-c2csc(Nc3ccccc3OC)n2)s1,-6,-2,4,104,1,·
COc1ccccc1N(CC(=O)Nc1ccc2c(c1)OCCO2)S(C)(=O)=O,2,4,5,90,0,·
Cc1ccc(C(=O)NCc2ccc3c(c2)OCO3)c(Cl)c1,-4,1,-1,98,·,·
COc1ccc(/C=C2/SC(=S)N(CCCC(=O)Nc3cccc(O)c3)C2=O)cc1,-4,-2,97*,103,12,·
O=C(OCc1ccccc1)[C@H](Cc1ccccc1)NC(=O)[C@@H]1CC=C[C@@H]2CCN(CCc3ccccc3)C(=O)[C@@H]21,-3,·,·,·,·,·
Clc1ccc([C@H]2OC[C@@]3(CNCc4ccc5c(c4)OCO5)CS[C@H](c4ccc(Cl)cc4)N23)cc1,-2,·,·,·,·,·
COCC(=O)NCc1ccc2c(c1)OCO2,0,0,-2,100,53*,-8
CCOC(=O)c1c(N2C(=O)C=CC2=O)sc(C)c1C,·,·,18,101,50*,32
Cc1ccc(C(=O)OCC(=O)Nc2cccc(Cl)c2C)c(O)c1,-4,-1,-2,99,1,-5
CCN(CC)CCOC(=O)c1ccc(N/C=C(/C#N)c2nc(-c3cccc(OC)c3)cs2)cc1,-2,0,3,100,-78,·
C[C@H]1[C@@H](OC(=O)NC2CCC2)CC[C@@]23CCCN2C(=O)CCC[C@@H]13,-7,·,·,·,·,·
C/C(=C/c1c[n+](Cc2ccc3c(c2)OCO3)c(N)[nH]1)Cn1[nH]c(=O)n(-c2ccccc2)c1=O,-3,·,·,·,·,·
COc1ccccc1CC(=O)OC(C)C(=O)Nc1ccc(S(=O)(=O)N2CCCCC2)cc1 (stereo not drawn),1,-1,0,99,54*,0
COc1ccc2c(c1)cc(C(=O)N[C@@H](Cc1ccccc1)C(=O)O)n2C,-3,0,4,93,6,·
O=c1c2[nH]c3cccc(Cl)c3c2ncn1CCN1CCCCC1,-3,0,1,96,-1,5
COc1cccc(CO[C@H]2C=C[C@@H](c3ccccc3)O[C@@H]2COC(C)=O)c1,-1,·,·,·,·,·
CCOC(=O)c1c(C)[nH]c(C(=O)COC(=O)C2CC2)c1C,1,-2,-12,97,·,-8
O=C(Cn1c(=O)oc2ccccc21)Nc1ccc(Br)cc1,3,-1,-7,91,2,3
c1cncc(Oc2ccc(NCCc3c[nH]c4ccccc34)cc2)c1,0,-3,·,·,·,·
CN(C)CCCN(C(=O)/C=C/c1cccs1)c1nc2ccc(F)cc2s1,-1,-2,10,101,13,·
O=[N+]([O-])c1ccc(Cl)c(CN2CCN(c3ncccn3)CC2)c1,-6,-1,-6,101,-1,·

# Source: PubChem (several laboratories)
